Measured values: PubChem BioAssay (NCATS)
Inconclusive results are not listed. Unmarked numbers belong to inactive results. The source made the active and inactive calls. Calls come from the whole dose curve; as a rule, active = well fitted inhibition curve with a large enough effect; inconclusive = small, poorly fitted or top-dose-only effect; inactive = no such curve, though single readings can be large or run the other way.

The compounds below were run against Cytochrome P450 2C9 (Homo sapiens) (UniProt P11712) (assay: qHTS Assay for Inhibitors and Substrates of Cytochrome P450 2C9 (AID 883; note: nearly all actives have a fitted effect of over 60% in size)). Details: recombinant CYP2C9, luciferin-H luminescence, 60 min; series mostly up to 57.1 µM; activity change, negative = inhibition: at the top concentration.
Sequence of Cytochrome P450 2C9 (Homo sapiens) (P11712 whole entry, looked up): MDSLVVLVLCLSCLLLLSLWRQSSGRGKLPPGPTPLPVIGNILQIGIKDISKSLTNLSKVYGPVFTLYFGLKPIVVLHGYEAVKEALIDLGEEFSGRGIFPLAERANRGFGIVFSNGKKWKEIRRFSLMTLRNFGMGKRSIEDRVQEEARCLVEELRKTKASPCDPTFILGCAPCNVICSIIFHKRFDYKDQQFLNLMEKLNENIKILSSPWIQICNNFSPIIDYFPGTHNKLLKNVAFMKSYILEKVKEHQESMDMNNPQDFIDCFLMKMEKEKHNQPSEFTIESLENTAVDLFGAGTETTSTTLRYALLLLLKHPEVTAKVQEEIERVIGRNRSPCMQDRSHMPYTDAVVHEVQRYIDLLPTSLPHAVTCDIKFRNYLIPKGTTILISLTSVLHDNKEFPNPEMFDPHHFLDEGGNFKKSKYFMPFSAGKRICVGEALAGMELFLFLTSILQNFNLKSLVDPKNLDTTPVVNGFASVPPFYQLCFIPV
Experimental: NIH Molecular Libraries Screening Centers Network [MLSCN] NIH Chemical Genomics Center [NCGC] MLSCN Grant: None NCGC Assay Overview: The P450 gene superfamily is involved in the metabolism and clearance of xenobiotics. This assay used human CYP2C9 to measure the hydroxylation of deoxyluciferin (Luciferin-H; P450 Glo-Buffer) to luciferin. The luciferin is then measured by luminescence after the addition of a luciferase detection reagent. Luciferin-H concentration in the assay was equal to its Michaelis constant KM for CYP2C9. Inhibitors and some substrates limit the production of luciferin, and decrease measured luminescence.
NCGC Assay Protocol Summary: Two uL of enzyme and substrate mix (final concentrations: 10nM CYP2C9, 100uM Luciferin-H, 25mM KPO4) were dispensed into a white, solid bottom 1536-well microtiter plate. 23nL of compound was transferred by a pin tool. The plate was incubated at 37C for 10 min. Two uL of an NADPH regeneration solution (Promega supplied reagent) was dispensed and the reaction was allowed to continue for 60 min at 37C. Then the reaction was stopped by reconstituted P450 Glo-Buffer. After another 20 min of incubation the plate was read on the ViewLux (Perkin Elmer) at 60 sec exposure and 2x2 binning. This protocol was carried out with Promega-Glo reagents and further information can be found at http://www.promega.com/tbs/tb325/tb325.pdf. Data were normalized to the to AC100 inhibition (57uM sulphaphenazole). Keywords: P450, CYP2C9, Luciferase, MLSMR, MLSCN, NIH Roadmap, qHTS, NCGC
% is set by controls: 0 for no effect and ±100 for the full control effect; potency is the fitted concentration of half-maximal effect.

SMILES | Potency | activity change, negative = inhibition
NC[C@@H]1O[C@H](c2ccccc2)Cc2c1ccc(O)c2O | 6.31 µM (active) | –
O=S(=O)(c1cccc2c(Cl)cccc12)N1CCCNCC1 | inactive | –
C=C1C(=O)O[C@@H]2[C@H]3O[C@]3(C)CCC=C(C)CC[C@@H]12 | – | 7.46%
CNC(=O)c1cc2c(cn1)[nH]c1ccccc12 | – | 9.2%
O=C(O)c1cccnc1C(=O)O | – | -9.24%
O=[N+]([O-])c1cccc2cn[nH]c12 | – | 0.595%
O=C(c1ccc2c(c1)OCCO2)N1CCCCC1 | – | 1.79%
NCCS(=O)O | – | -6.45%
O=[N+]([O-])c1cccc2c(Br)[nH]nc12 | – | 10.9%
COc1ccc(NC(=O)c2ccc(-c3ccc(-c4noc(C)n4)cc3C)cc2)cc1N1CCN(C)CC1 | 7.94 µM (active) | –
CC[N+](CC)(CC)CC(=O)Nc1c(C)cccc1C | – | 42.3%
CC(=O)C(C)=O | – | 28.2%
CCCCCCN(CCCCCC)C(=O)Cc1c(-c2ccc(F)cc2)[nH]c2ccccc12 | – | -18.5%
CCCc1c(-c2ccc(O)cc2)nn(-c2ccc(O)cc2)c1-c1ccc(O)cc1 | 3.16 µM (active) | –
C[C@](Cc1ccc(O)c(O)c1)(NN)C(=O)O | – | -16.4%
CCn1c(=O)[nH]c2cc(Cl)c(Cl)cc21 | – | -17.9%
N[C@H](C(=O)O)c1cc(O)cc(O)c1 | – | 4.95%
Oc1ccc(Cn2cc[nH]c2=S)cc1 | – | 32.2%
NC/C=C\C(=O)O | – | -8.38%
Oc1cc(O)c2c(c1)O[C@H](c1ccc(O)c(O)c1)[C@@H](O)C2 | – | -18.4%

SMILES | Potency | activity change, negative = inhibition
CCN(CC)CCOC(=O)c1cc(Cl)c(N)cc1OC | – | 38.1%
NC(N)=NC(N)=Nc1cccc(Cl)c1 | – | 32.6%
CN[C@H](CC(=O)O)C(=O)O | – | -14.2%
O=c1onc2cnc3ccccc3n12 | – | 12.4%
NC(=O)c1ccccc1 | – | 5.75%
N#Cc1cc2nc(O)c(O)nc2cc1[N+](=O)[O-] | – | 36.2%
CCCCCCCC/C=C\CCCCCCCC(=O)NCCc1ccc(O)c(O)c1 | 1.58 µM (active) | –
Cc1nc(N=Nc2ccc(C(=O)O)cc2)c(COP(=O)(O)O)c(C=O)c1O | – | -11.4%
Cn1cc(C(=O)OCC2CCN(CCNS(C)(=O)=O)CC2)c2ccccc21 | – | 23.1%
COc1cc(/C=C(\C#N)C(=O)c2ccc(O)c(O)c2)cc(I)c1O | 0.501 µM (active) | –
CC(=O)NNC(=O)N1Cc2ccccc2Oc2ccc(Cl)cc21 | – | -13.4%
NC(N)=NC(N)=Nc1ccccc1 | – | 7.53%
CC[C@H](NC(=O)c1c(C)c(-c2ccccc2)nc2ccccc12)c1ccccc1 | 12.6 µM (active) | –
CNc1cc(NS(=O)(=O)c2ccc(N)cc2)nc(NC)n1 | 2 µM (active) | –
CC(=O)N[C@@H](Cc1c[nH]c2ccccc12)C(=O)OCc1cc(C(F)(F)F)cc(C(F)(F)F)c1 | 12.6 µM (active) | –
CCCn1c(=O)c2[nH]c(C3CCCC3)nc2n(CCC)c1=O | – | -26.7%
O=C(O)c1cc2cc(F)ccc2[nH]1 | – | 9.53%
Nc1ccc2c3c(cccc13)C(=O)NC2=O | – | 43.3%
O=C(O)c1ccccc1Nc1cccc(OCc2ccc3ccccc3n2)c1 | 31.6 µM (active) | –
O=C(O)Cc1c[nH]c2ccc(O)cc12 | – | 31.1%
